Measured values from PubChem BioAssay (EPA / NIEHS).
Where “and” joins values, the source holds several entries; their conditions need not be identical. Identical values can stand only once. More than one record can exist for a structure, and the calls need not agree. Calls of active or inactive are those of the source. How the source made its calls: active means hit-call score of the fitted dose curve at least 0.9, where 1 is the maximum; inactive means score below 0.9.

Test: APR_HepG2_StressKinase_72hr: Apredica 72-hour HepG2 Assay for Stress Kinase (AID 2282921)
Details: HepG2 stress kinase (phospho-c-Jun) imaging, actives raise or lower the signal
Experimental: APR_HepG2_72hr is a cell-based, multiplexed-readout assay that uses HepG2, a human liver cell line, with measurements taken at 72 hours after chemical dosing in a 384-well plate.APR_HepG2_StressKinase_72hr is one of 10 assay component(s) measured or calculated from the APR_HepG2_72hr assay. It is designed to make measurements of enzyme activity, a form of enzyme reporter, as detected with fluorescence intensity signals by HCS Fluorescent Imaging technology.Data from the assay component APR_HepG2_StressKinase_72hr was analyzed into 1 assay endpoint. This assay endpoint, APR_HepG2_StressKinase_72hr, was analyzed with bidirectional fitting relative to DMSO as the negative control and baseline of activity. Using a type of enzyme reporter, measures of protein for gain or loss-of-signal activity can be used to understand the signaling at the pathway-level as they relate to the gene . Furthermore, this assay endpoint can be referred to as a primary readout, because this assay has produced multiple assay endpoints where this one serves a signaling function. To generalize the intended target to other relatable targets, this assay endpoint is annotated to the cell cycle intended target family, where the subfamily is stress response.
Cells were treated with dimethyl sulfoxide (DMSO) as a solvent control at a final concentration of 0.5% v/v or with compounds in DMSO with a resulting final DMSO concentration of 0.5% v/v. Compound treatment was done at concentrations of 0.39, 0.78, 1.56, 3.12, 6.24, 12.5, 25, 50, 100, and 200 uM in duplicate on each plate. Cells were treated with compounds for 1, 24, or 72 hr. Carbonyl […] m-chloro-phenylhydrazone (CCCP) and taxol were used as positive controls for mitochondrial function and cytoskeletal stability, respectively; DMSO served as the negative control for this experiment. Cells were fixed by the direct addition of 50 uL formaldehyde in Hank's Balanced Salt Solution (HBSS) to a final concentration of 3.7%. After incubation in the fixation medium for 30 min at room temperature (293-298 K), cells were rinsed twice with HBSS and treated with cell permeabilization buffer (16 uL of 0.5% Triton X-100) for 10 min at room temperature (293-298 K) before labeling. For mitochondrial membrane potential and mitochondrial measurements, pre-fixed cells were incubated with 50 uL of MitoTracker Red CMXRos (Invitrogen) at a concentration of 250 nM for 30 min before fixation. In the remaining cases, post-fixed cells were labeled by incubation with a multiplexed mixture of primary antibodies in HBSS for 60 min at room temperature (293-298 K) to detect immunoreactivity of c-Jun (1:500), phospho-histone H3 (1:100), phospho-histone H2A.x (1:200), p53 (1:400), alpha-tubulin (1:200) and Hoechst 33342 (2 ug/mL). Cells were labeled for multiplexed imaging on two separate plates: a) Hoechst 33342, MitoTracker Red, phospho-histone H3, and alpha-tubulin, and b) Hoechst 33342, phospho-histone H2A.x, and c-Jun. A final rinse with HBSS (50 uL) was performed before analysis. The primary and secondary antibodies for the proteins were phospho-histone H3 (rabbit anti-phospho-histone H3 and FITC-donkey anti-rabbit IgG), phospho-histone H2A.x (mouse anti-phospho-histone H2A.x and FITC-donkey anti-mouse IgG), c-Jun (rabbit anti-phospho-c-Jun and Cy3-donkey anti-rabbit IgG), p53 (sheep anti-p53 and Cy5-donkey anti-sheep IgG), alpha-tubulin (mouse anti-alpha-tubulin and Cy5-donkey anti-mouse IgG). These antibodies are available as the CellCiphr HepG2 assay kit (Millipore).Digital images of each well were captured using a Cellomics ArrayScan VTI (Thermo Scientific Cellomics) (0.8 NA objective, 0.63x optical coupler, and XF-93 filter set) at 20x magnification. The images were acquired using the autofocus feature of the ArrayScan instrument, which entails the following steps. First, the camera focuses on channel 1 (Hoechst 33342), where nuclei are identified. Second, a Z offset of 1 um is used for capturing mitochondria (MitoTracker Red). […]
With CCCN(CCC)c1c([N+](=O)[O-])cc(S(N)(=O)=O)cc1[N+](=O)[O-] the outcome was “inactive” and the AC50 was 54.4 µM (active).
In the case of Fc1ccc(Oc2ccnc3cc(Cl)cc(Cl)c23)cc1, the outcome is reported as “inactive”.
With Cc1ccc(-c2c(Cl)nc(C#N)n2S(=O)(=O)N(C)C)cc1 the outcome was “inactive”.
In the case of COc1cnc(OC)n2nc(NS(=O)(=O)c3c(OCC(F)F)cccc3C(F)(F)F)nc12, the outcome is reported as “inactive”.
With CO/C=C(/C(=O)OC)c1ccccc1Oc1cc(Oc2ccccc2C#N)ncn1 the outcome was “inactive” and the AC50 was 36 µM (active).
For COP(=S)(OC)Oc1nc(Cl)c(Cl)cc1Cl, the outcome was “inactive”.
With O=C(O)c1nc(Cl)ccc1Cl the outcome was “inactive”.
In the case of C=CCC1=C(C)C(OC(=O)C2C(C=C(C)C)C2(C)C)CC1=O (stereo not given), the AC50 is reported as 60.6 µM (active) and 52.5 µM (active) and the outcome is reported as “inactive”.
With CCNc1nc(Cl)nc(NCC)n1 the outcome was “inactive”.
With CCCCNC(=O)OCC#CI the outcome was “inactive”.
With CCON=C(CC)C1=C(O)CC(c2c(C)cc(C)cc2C)CC1=O (stereo not given) the outcome was “inactive”.
With CC1=C(C(=O)Nc2ccccc2)SCCO1 the outcome was “inactive”.
For COc1nc(C)nc(NC(=O)NS(=O)(=O)c2ccccc2CCC(F)(F)F)n1, the outcome was “inactive”.
For CON(C)C(=O)Nc1ccc(Cl)c(Cl)c1, the outcome was “inactive”.
With O=C(Nc1ccccc1)Nc1ccnc(Cl)c1 the outcome was “inactive”.
In the case of CCCCNC(=O)n1c(NC(=O)OC)nc2ccccc21, the outcome is reported as “inactive”.
In the case of CC(C)(C)c1ccc(CSc2cnn(C(C)(C)C)c(=O)c2Cl)cc1, the outcome is reported as “inactive”.
For CNC(=O)ON=CC(C)(C)SC, the outcome was “inactive”.
For COC(=O)C(C)Oc1ccc(Oc2ccc(Cl)cc2Cl)cc1 (stereo not given), the outcome was “inactive”.
For Cc1cc(Cl)ccc1OCC(=O)O, the outcome was “inactive”.
With COP(N)(=O)SC (stereo not given) the outcome was “inactive”.
In the case of N#Cc1nn(-c2c(Cl)cc(C(F)(F)F)cc2Cl)c(N)c1S(=O)C(F)(F)F (stereo not given), the AC50 is reported as 105 µM (active).
For COC(=O)c1ccccc1C(=O)OC, the outcome was “inactive”.
In the case of CC(C)Oc1cc(-n2nc(C(C)(C)C)oc2=O)c(Cl)cc1Cl, the outcome is reported as “inactive”.
With C#CCOS(=O)OC1CCCCC1Oc1ccc(C(C)(C)C)cc1 (stereo not given) the outcome was “inactive”.
In the case of Cc1c(F)c(F)c(COC(=O)C2C(/C=C(\Cl)C(F)(F)F)C2(C)C)c(F)c1F (stereo not given), the outcome is reported as “inactive”.
In the case of CCc1nn(C)c(C(=O)NCc2ccc(C(C)(C)C)cc2)c1Cl, the outcome is reported as “inactive”.
In the case of CCOC(=O)CC(SP(=S)(OC)OC)C(=O)OCC (stereo not given), the outcome is reported as “inactive”.
For CCOC(=O)C(Cl)Cc1cc(-n2nc(C)n(C(F)F)c2=O)c(F)cc1Cl (stereo not given), the outcome was “inactive”.
In the case of N#CC(CCc1ccc(Cl)cc1)(Cn1cncn1)c1ccccc1 (stereo not given), the outcome is reported as “inactive”.
For CCOP(=S)(OCC)SCn1c(=O)oc2cc(Cl)ccc21, the outcome was “inactive”.
For C=CC1(C)OC(=O)N(c2cc(Cl)cc(Cl)c2)C1=O (stereo not given), the outcome was “inactive”.
With COC(=O)C=C(C)OP(=O)(OC)OC the outcome was “inactive”.
With N#Cc1cc(Br)c(O)c(Br)c1 the outcome was “inactive”.
In the case of CNC(=S)S, the outcome is reported as “inactive”.
With CCCCOC(=O)c1ccccc1C(=O)OCCCC the outcome was “inactive”.
For CCNc1nc(Cl)nc(NC(C)C)n1, the outcome was “inactive”.
